DT40 TDP1 CPT: qHTS for Inhibitors of human tyrosyl-DNA phosphodiesterase 1 (TDP1): qHTS in cells in presence of CPT. chicken DT40 Tdp1-/-;hTDP1 cells + 20 nM CPT, ATP luminescence, 48 h. Potency, µM (top dose mostly 46.2 µM), inactives show at the top dose activity change, negative = growth inhibition, hits mostly inhibitors. 12% of 420,000 active; also: nearly all actives have a fitted effect of over 55% in size
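Cell growth measured by CellTiter-Glo luminescence after a minimum 48 h, 37 C compound exposure with 20 nM CPT in Tdp1-knockout DT40 cells stably expressing hTDP1, seeded 400/well; qHTS titration format.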
ELG1 repair inh: qHTS screen for small molecules that inhibit ELG1-dependent DNA repair in human embryonic kidney (HEK293T) cells expressing luciferase-tagged ELG1 | HEK293T ELG1-luciferase reporter, luminescence, 16 h; DNA damage induced by 5-fluorouridine | Potency, µM (highest dose often 46.1 µM), for inactives: top-dose activity change, negative = inhibition, actives largely listed as inhibitors | 2.3% of 330,000 active | AID 504467, 2011; also: nearly all actives have a fitted effect of over 55% in size
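Luminescence from the luciferase reporter, measured 30 min after ONE-Glo reagent at room temperature, was the read-out. Beforehand, 2,000 cells per well were exposed for 16 hr at 37 °C to 5-fluorouridine together with compound or vehicle.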
12-LOX inh: Primary qHTS assay for inhibitors of human arachidonate 12S-lipoxygenase (ALOX12): Round 2; purified 12hLO, xylenol orange hydroperoxide absorbance; 1.1% of 580,000 active; AID 1671190, 2021; Potency, µM (doses to about 108 µM), for the others: at the top dose activity change, negative = inhibition, hits mostly inhibitors
Target sequence (P18054 whole entry, looked up): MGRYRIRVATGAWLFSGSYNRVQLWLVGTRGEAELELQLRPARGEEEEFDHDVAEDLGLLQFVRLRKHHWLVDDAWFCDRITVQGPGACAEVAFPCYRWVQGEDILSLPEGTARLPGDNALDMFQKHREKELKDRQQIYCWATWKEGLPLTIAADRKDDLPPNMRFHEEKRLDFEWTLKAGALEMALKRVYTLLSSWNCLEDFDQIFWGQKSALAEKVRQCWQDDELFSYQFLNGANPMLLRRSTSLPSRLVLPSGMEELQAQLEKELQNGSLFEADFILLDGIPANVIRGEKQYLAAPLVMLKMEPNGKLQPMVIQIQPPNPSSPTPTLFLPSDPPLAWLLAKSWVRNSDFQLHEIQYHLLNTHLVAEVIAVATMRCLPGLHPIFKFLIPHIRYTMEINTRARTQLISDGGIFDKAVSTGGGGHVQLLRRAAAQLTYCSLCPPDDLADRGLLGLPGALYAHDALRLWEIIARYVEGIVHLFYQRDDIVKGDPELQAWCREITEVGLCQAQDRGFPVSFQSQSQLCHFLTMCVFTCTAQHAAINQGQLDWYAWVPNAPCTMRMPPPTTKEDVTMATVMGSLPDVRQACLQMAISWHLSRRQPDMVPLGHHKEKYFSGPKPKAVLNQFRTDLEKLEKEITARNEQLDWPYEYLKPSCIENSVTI
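Purified human 12hLO at 150 nM in 25 mM Hepes, 0.01% Triton X-100, pH 7.0, preincubated 15 min at room temperature with compound. Reaction started with 40 uM arachidonic acid, 30 min at room temperature. Hydroperoxide measured by Fe-xylenol orange, 573/405 nm absorbance ratio.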
VP16 counter: VP16 counterscreen qHTS for inhibitors of ROR gamma transcriptional activity; Drosophila S2 Gal4-VP16 UAS-luciferase, luminescence, 20 h; Potency, µM (titrated, usually from 53.6 µM), for the others: at the top dose activity, negative = inhibition, usual class: inhibitors; 3.5% of 310,000 active;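 also: Gal4-VP16 expression switched on by copper sulfate through the metallothionein promoter; nearly all actives have a fitted effect of over 50% in size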
RORg inh: qHTS for inhibitors of ROR gamma transcriptional activity; Nuclear receptor ROR-gamma (Mus musculus), P51450; Drosophila S2 Gal4-RORgamma UAS-luciferase reporter, 20 h; Potency, µM (titrated, usually from 53.6 µM), for inactives: at the top dose activity change, negative = inhibition, most hits filed as inhibitors; 5.4% of 310,000 active; AID 2551, 2010; also: nearly all actives have a fitted effect of over 60% in size
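In this cell-based reporter format, copper sulfate (700 uM final) drives Gal4–ROR gamma fusion expression from a metallothionein promoter in Drosophila Schneider cells; compounds preincubated 1 hr, reporter read after 20 hr at ambient temperature.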
TDP1 cell noCPT: qHTS for Inhibitors of human tyrosyl-DNA phosphodiesterase 1 (TDP1): qHTS in cells in absence of CPT; DT40 Tdp1-/- hTDP1 cells, no CPT, ATP luminescence, 48 h; Potency, µM (series often up to 46.2 µM), without a hit: at the top dose activity change, negative = growth inhibition, actives largely listed as inhibitors; 15% of 420,000 active; AID 686978, 2013; also: nearly all actives have a fitted effect of over 55% in size
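Cells were dispensed at 400 per well, compounds added by pin tool, plates incubated ≥48 hr at 37 °C, then CellTiter-Glo added for 30 min at room temperature before luminescence reading. Line: DT40 Tdp1-/- complemented with hTDP1; camptothecin omitted.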
Active calls of the source: *; ? = inconclusive; / = not tested or not shown; [ ] = dose if it differs, or a comment. Rows were chosen to be rich in hits. Some 15% of all compounds tested hit in one or more screens of this group. Calls follow the shape of the dose curve; as a rule, active = well fitted curve in the direction sought with a large enough effect; inconclusive = small, poorly fitted or top-dose-only effect, or another doubt; inactive = no such curve, though single readings can be large; an effect the other way counts as inactive or inconclusive. % is scaled to controls: 0 for no effect and ±100 for the full control effect; potency is read from the fitted curve at half-maximal effect.

SMILES	DT40 TDP1 CPT	ELG1 repair inh	12-LOX inh	VP16 counter	RORg inh	TDP1 cell noCPT
COc1ccc(-c2cn[nH]c2-c2ccc(OCc3ccccc3F)cc2O)cc1OC	29.1µM*	?	?	?	?	11.6µM*
O=c1[nH]c2cc3c(cc2cc1CN1CC[C@H](O)C1)OCO3	/	/	80.1%	/	/	/
COc1ccccc1-n1cnnc1SC(C)C(=O)c1ccc(F)cc1 (configuration not stated)	/	/	-25.3%	/	/	/
COc1ccc(-n2nnc3c(SC(C(C)=O)C(=O)N(C)C)ncnc32)cc1 (configuration not stated)	18.4µM*	?	?	-7.2%	0.5%	16.4µM*
COc1ccc(-c2n[nH]c(=S)n2-c2ccccc2C)cc1OC	-10.8%	-1.9%	?	?	11.2µM*	0.9%
COc1cccc(C2=Nn3c(nnc3-c3ccccc3O)SC2)c1	?	9.6%	0.0%	?	?	?
CCCCCCn1c(=O)n2n(c1=O)C[C@]1(OC(=O)NCc3ccco3)CN(S(=O)(=O)c3ccc(C)cc3)C[C@]1(O)C2	?	/	-4.8%	/	/	25.9µM*
NC(Cc1ccc(C(F)(F)F)cc1)c1csc(Nc2cnccn2)n1 (configuration not stated)	6.51µM*	/	-14.9%	/	/	5.8µM*
COc1ccc2nc(SCC(=O)Nc3ccccc3OC)[nH]c2c1	-2.5%	-7.0%	0.0%	3.4%	44.2%	?
COc1ccc(C(=O)NCC(C)O)cc1 (configuration not stated)	/	/	-17.1%	/	/	/
O=C1N[C@@H](Cc2ccccc2)COC(=O)[C@H](Cc2ccc(F)cc2)C/C=C\C[C@H]1CC(=O)N(CCO)Cc1ccccc1	20.6µM*	?	?	/	/	8.2µM*
Cc1cccc(OCCN2CSC(=S)N(C)C2)c1	4.61µM*	4.6%	0.0%	14.1µM*	12.6µM*	3.26µM*
CN(C)c1cc(Nc2ccc(O)cc2)c([N+](=O)[O-])c2nonc12	-11.8%	-22.5%	-13.9%	-1.9%	1.5%	20.6%
COc1ccc(S(=O)(=O)N2CCCCCC2)cc1C(=O)N(C)Cc1ccc(OC)c(OC)c1OC	?	?	2.1%	/	/	23.1µM*
C=CCC1(CO)CCCN(C(=O)c2cccc(N3CCNC3=O)c2)C1 (configuration not stated)	/	/	12.1%	/	/	/
CCCCN(CC)CCNC(=S)Nc1ccc2nc(N3CCN(C)CC3)cc(C)c2c1	?	-6.5%	-22.1%	-9.6%	-34.8%	18.4µM*
COc1cccc(CNc2cnc3ccccc3c2)c1O	11.6µM*	?	31.6µM*	10µM*	?	16.4µM*
COc1c(C)cc(NS(=O)(=O)c2ccc3c(c2)OCCO3)cc1C	9.2µM*	/	?	/	/	2.59µM*
Cc1nc(N2CCCCC2)n(CC(=O)Nc2cccc(F)c2)c(=O)c1C	/	/	-17.4%	/	/	/
CCCOC(=O)c1cccc(NC(=O)c2c(-c3ccccc3Cl)noc2C)c1	7.31µM*	/	-12.3%	/	/	7.31µM*
CC(=O)Nc1ccc(NC(=O)c2ccc(S(=O)(=O)N(C)c3ccccc3)cc2)cc1	?	?	27.5%	/	/	?
c1ccc(C(c2ccccc2)N2CCCC3(CCNCC3)C2)cc1	9.2µM*	/	2.3%[57.4 µM]	-1.6%	-21.4%	6.51µM*
CCc1noc2nc(C)nc(N3CCCC(C(=O)NCc4ccccc4F)C3)c12 (configuration not stated)	/	/	3.6%	/	/	/
Cc1ccc(-c2csc3ncnc(NCCC(=O)O)c23)cc1	23.2%	?	8.1%	-2.4%	25.0%	-9.3%
O=C(O)c1cc2nc(-c3ccccc3)cc(-c3ccccc3)n2n1	2.2%	14.8%	-10.2%	-23.8%	30.4%	11.6%
SMILES	DT40 TDP1 CPT	ELG1 repair inh	12-LOX inh	VP16 counter	RORg inh	TDP1 cell noCPT
CC(Oc1ccc(F)cc1)C(=O)Nc1cc(S(=O)(=O)N2CCCCC2)ccc1N1CCOCC1 (configuration not stated)	-7.9%	?	?	/	/	16.4µM*
C=CCNC(=S)NCCCCC1NC(=S)N(CC=C)C1=O (configuration not stated)	-2.8%	13.8%	-14.8%	3.7%	?	5.2%
O=C(NCCc1ccc(Cl)cc1)C1CCC(CNc2nc(=S)[nH]c3ccccc23)CC1 (configuration not stated)	6.51µM*	?	-6.5%	?	11.2µM*	9.2µM*
CC(C)(C)c1ccc(C(=O)CC(Sc2ccc(Cl)cc2)C(=O)O)cc1 (configuration not stated)	3.26µM*	?	?	6.31µM*	1.58µM*	4.11µM*
O=C(CSc1nnnn1C1CCCCC1)NCc1ccccc1CN1CCOCC1	/	/	23.2%	/	/	/
S=C(Nc1ccc(Nc2ccccc2)cc1)NN1CCOCC1	21.6%	?	-7.0%	-11.5%	?	-22.9%
O=C(CCCOc1ccccc1)N1CCCCC1	-18.7%	?	-5.4%	-11.9%	-4.2%	-25.3%
COc1c(/C=N/NC(=O)[C@H]2C[C@@H]2c2ccccc2)c(CCN(C)C(C)=O)cc2c1OCO2	-16.1%	13µM*	87.7%	-4.0%	22.0%	-15.8%
S=c1[nH]nc(Cc2n[nH]c(=S)n2-c2ccccc2)n1-c1ccccc1	-8.9%	-0.8%	5.4%	-14.2%	22.9%	-12.1%
NC(=O)CC(NC(=O)Cc1cccc2ccccc12)c1ccc(N2CCCCCC2)c([N+](=O)[O-])c1 (configuration not stated)	-23.6%	5.4%	-21.0%	-0.9%	13.2%	-12.0%
O=C(NCc1ccc(C(F)(F)F)cc1)O[C@H]1CC[C@@]23CCCN2C(=O)CCC[C@H]3[C@H]1Cc1ccccc1	/	/	0.6%	/	/	/
O=c1c2[nH]c3ccccc3c2ncn1Cc1ccco1	-2.6%	?	19.5%	12.1%	?	-0.7%
CC(OC(=O)c1csc(NCc2ccccc2)n1)C(=O)NC1(C#N)CCCCC1 (configuration not stated)	/	/	-11.9%	/	/	/
CCCOc1ccc(-c2c(C(=O)N/N=C/c3cccs3)nnn2-c2nonc2N)cc1	?	-15.6%	/	3.16µM*	2.24µM*	1.5%
Cc1ccc(NC(=O)CCc2c[nH]c3ccccc23)nc1	2.59µM*	?	-2.4%	8.8%	15.1%	2.59µM*
Cc1ccc(C(=O)N2CCC(N3C(=O)C(OCC4CC4)C34CCOCC4)CC2)cn1 (configuration not stated)	/	/	50.4%	/	/	/
CCOC(=O)c1cnc2ccc(OCC)cc2c1Nc1cc(Cl)c(OC)cc1OC	14.6µM*	/	-29.4%	/	/	25.9µM*
COc1ccc(C)cc1NC(=O)C(Cc1ccccc1)NS(=O)(=O)c1cccs1 (configuration not stated)	18.4µM*	/	-12.0%	/	/	?

Screening data from PubChem.
